Reference: PubChem BioAssay AID1347142 (National Center for Advancing Translational Sciences (NCATS), 2019)
Inconclusive results are not listed. Calls of active or inactive are those of the source. Calls follow the shape of the dose curve; as a rule, active = well fitted inhibition curve with a large enough effect; inconclusive = small, poorly fitted or top-dose-only effect; inactive = no such curve, though single readings can be large or run the other way.

Target: N-terminal Xaa-Pro-Lys N-methyltransferase 1 (Homo sapiens) (UniProt Q9BV86)
Experiment: qHTS Assay for Inhibitors of N-terminal methyltransferase 1 (NTMT1): ThioGlo3 Assay Confirmatory Screen, Round 1.
Settings: NTMT1 SAHH-coupled ThioGlo3 fluorescence, 30 min; series mostly up to 56.8 µM; activity change, negative = inhibition: at the top concentration
Excerpt: Assay Submitter (PI): Rong Huang Ph.D, Purdue University, West Lafayette, IN 47907 The N-terminal methytransferase 1 is the first methyltransferase that methylates protein alpha-N-amines and plays an important role in regulating cell mitosis, chromatin interactions and DNA repair. It is observed to be over-expressed in various cancer patient tissues like malignant melanoma and colorectal cancer tissues. Knockdown of NTMT1 in cancer cells causes cell mitotic defects and enhances sensitivity to DNA damaging chemotherapeutics. […] These critical cellular processes in which NTMT1 is implicated, coupled with emerging links to cellular dysfunction, strengthen the inference that NTMT1 is a compelling novel anticancer target. Progress have been made in understanding the molecular properties of NTMT1 and the biological consequences of protein alpha-N-terminal methylation, but there are no specific small molecule probes available for NTMT1 to fully characterize its MTase activity. To address this unmet need, a panel of assay is created and established to enable quantitative high-throughput screening (qHTS) for novel, potent, and selective small molecule NTMT1 inhibitors. Two orthogonal qHTS that use different reagents (ThioGlo vs. MTaseGlo) are developed for primary robotic screening against the NCATS chemical library of more than 400,000 small molecules. Identified inhibitors are reacquired, validated, and further characterized. […] Early Translation Branch (ETB) National Center for Advancing Translational Sciences (NCATS) National Institute of Health (NIH)
Materials: NTMT1 enzyme, substrate SPKRIA, control peptide RCC1-6 is provided by the Huang laboratory. ThioGlo3 Assay: In brief, 125nM NTMT1 enzyme was dispensed into a 1536-well assay plate with Aurora Discovery BioRAPTR Flying Reagent Dispenser (FRD, Beckton-Dickenson). Compounds (at various concentration) or 1uM RCC1-6 (SPKRIA) control were transferred to the assay plate using the Kalypsys 1536-pintool apparatus. After 1 min of room temperature incubation, 1uL of substrate (100uM SAM, 10uM SAHH, 15uM ThioGlo3) was added to the wells bringing the final assay volume to 4uL. Initial (background) fluorescence readout (EX: 340nm, EM: 450nm) was then detected using the PerkinElmer ViewLux microplate imager and a final fluorescence readout was taken after 30 min of room temperature incubation. The data was normalized to the background fluorescence.
Also: nearly all actives have a fitted effect of over 80% in size.
For activity change, negative = inhibition in this document: 0% is about no effect.
Potency is read from the fitted curve at half-maximal effect.

Sequence of N-terminal Xaa-Pro-Lys N-methyltransferase 1 (Homo sapiens) (Q9BV86 whole entry, looked up): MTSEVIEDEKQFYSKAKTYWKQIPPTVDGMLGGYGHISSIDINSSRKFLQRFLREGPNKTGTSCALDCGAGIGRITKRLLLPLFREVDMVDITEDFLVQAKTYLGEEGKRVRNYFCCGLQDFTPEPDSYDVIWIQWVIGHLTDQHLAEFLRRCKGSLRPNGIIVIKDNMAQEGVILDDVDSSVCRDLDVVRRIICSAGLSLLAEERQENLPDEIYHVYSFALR

SMILES	activity change, negative = inhibition	Potency
Nc1ncnc2c1ncn2[C@@H]1O[C@@H]2COP(O)(=S)O[C@H]2[C@H]1O (stereo partly drawn)	14.1% (inactive)	–
Nc1ncnc2c1ncn2[C@@H]1O[C@H](COP(=O)(O)CP(=O)(O)O)[C@@H](O)[C@H]1O	-1.6% (inactive)	–
CCN(CC)c1ncnc2c1ncn2[C@@H]1O[C@H](COP(=O)(O)OP(=O)(O)C(Br)(Br)P(=O)(O)O)[C@@H](O)[C@H]1O	-7.79% (inactive)	–
Nc1ncnc2c1ncn2[C@@H]1O[C@H](COP(=O)(O)OP(=O)(O)OP(=O)(O)O)[C@H]2OC3(O[C@H]21)C([N+](=O)[O-])=CC(=[N+]([O-])[O-])C=C3[N+](=O)[O-] (stereo partly drawn)	1.18% (inactive)	–
Nc1ncnc2c1nc(Sc1ccc(Cl)cc1)n2[C@@H]1O[C@@H]2COP(O)(=S)O[C@H]2[C@H]1O (stereo partly drawn)	-0.802% (inactive)	–
Nc1ncnc2c1ncn2[C@@H]1O[C@@H]2CO[P@](=O)(S)O[C@H]2[C@H]1O	-24.5% (inactive)	–
COc1cc2nc(N3CCCN(C)CC3)nc(N(C)C3CCN(C)CC3)c2cc1OC	–	24.1 µM (active)
CCNC(=O)[C@H]1O[C@@H](n2cnc3c(N)ncnc32)[C@H](O)C1O (stereo partly drawn)	22.9% (inactive)	–
